Measured values published in PubChem BioAssay AID1159580 (chemical genetic matrix, 2015).
The campaign covered roughly 5,500 compounds. About 2,000 (36%) were called active. About 18% were inconclusive and are not listed. No stated cut-off is given here; in the data, active means normalized growth mostly below about 0.91 (no sharp cut-off); inconclusive means no clear call, values can overlap the other calls; inactive means mostly above about 0.92. This is one part of the list.

Test: chemical genetic growth profiling, strain panel (AID 1159580);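 further: tested at 20 µM; growth read once vehicle control cultures reached saturation at 30 °C; 1 = growth at the plate median or of vehicle wells; lower values mean less growth of the strain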
Settings: growth OD
[1] = S. cerevisiae deletion strains, locus YHR030C, strain SLT2, active compounds read low
[2] = S. cerevisiae deletion strains, locus YHR079C, strain IRE1, active compounds read low
[3] = S. cerevisiae deletion strains, locus YJL095W, strain BCK1, active compounds read low
[4] = S. cerevisiae deletion strains, locus YJR066W, strain TOR1, active compounds read low
[5] = S. cerevisiae deletion strains, locus YLR113W, strain HOG1, active compounds read low
[6] = S. cerevisiae deletion strains, locus YNL183C, strain NPR1, active compounds read low
[7] = S. cerevisiae deletion strains, locus YOR231W, strain MKK1, active compounds read low
[8] = S. cerevisiae deletion strains, locus YPL256C, strain CLN2, active compounds read low

Measured: normalized growth

CC(C)=CCC/C(C)=C/CC/C(C)=C/CO
active: [1] 0.416 | [2] 0.506 | [3] 0.609 | [4] 0.804 | [5] 0.35 | [6] 0.732 | [7] 0.407 | [8] 0.388

C=C[C@](C)(O)CCC=C(C)C
inactive: S. cerevisiae deletion strains, locus YBR021W, strain FUR4, active compounds read low 1.01 | S. cerevisiae deletion strains, locus YBR229C, strain ROT2, active compounds read low 1 | S. cerevisiae deletion strains, locus YCL029C, strain bik1, active compounds read low 1.02 | S. cerevisiae deletion strains, locus YDL035C, strain GPR1, active compounds read low 1.04 | S. cerevisiae deletion strains, locus YDL074C, strain BRE1, active compounds read low 1.06 | S. cerevisiae deletion strains, locus YDL101C, strain DUN1, active compounds read low 1.01 | S. cerevisiae deletion strains, locus YDL134C, strain PPH21, active compounds read low 1 | S. cerevisiae deletion strains, locus YDL185W, strain tfp1, active compounds read low 1.02 | S. cerevisiae deletion strains, locus YDL192W, strain arf1, active compounds read low 1.01 | S. cerevisiae deletion strains, locus YDR101C, strain arx1, active compounds read low 1.04 | S. cerevisiae deletion strains, locus YDR162C, strain NBP2, active compounds read low 1 | S. cerevisiae deletion strains, locus YDR318W, strain mcm21, active compounds read low 0.986 | S. cerevisiae deletion strains, locus YDR388W, active compounds read low 1.01 | S. cerevisiae deletion strains, locus YDR502C, strain sam2, active compounds read low 0.999 | S. cerevisiae deletion strains, locus YEL061C, strain CIN8, active compounds read low 1 | S. cerevisiae deletion strains, locus YER110C, active compounds read low 1.01 | S. cerevisiae deletion strains, locus YER155C, strain BEM2, active compounds read low 1.01 | S. cerevisiae deletion strains, locus YER167W, strain BCK2, active compounds read low 1.01 | S. cerevisiae deletion strains, locus YGL078C, strain dbp3, active compounds read low 1.02 | S. cerevisiae deletion strains, locus YGL086W, strain mad1, active compounds read low 1.05 | S. cerevisiae deletion strains, locus YGL248W, strain PDE1, active compounds read low 0.995 | S. cerevisiae deletion strains, locus YGR135W, strain pre9, active compounds read low 1.01 | S. cerevisiae deletion strains, locus YGR252W, strain gcn5, active compounds read low 0.977 | [1] 1.01 | S. cerevisiae deletion strains, locus YHR079C, strain IRE1 (second series), active compounds read low 1.01 | S. cerevisiae deletion strains, locus YHR094C, strain hxt1, active compounds read low 1.01 | S. cerevisiae deletion strains, locus YHR129C, strain ARP1, active compounds read low 1.02 | S. cerevisiae deletion strains, locus YHR200W, strain rpn10, active compounds read low 1.01 | S. cerevisiae deletion strains, locus YIL066C, strain RNR3, active compounds read low 1.01 | S. cerevisiae deletion strains, locus YIL073C, strain SPO22, active compounds read low 1.03 | S. cerevisiae deletion strains, locus YIL125W, strain kgd1, active compounds read low 1.02 | S. cerevisiae deletion strains, locus YIR030C, strain dcg1, active compounds read low 0.998 | [3] 0.988 | S. cerevisiae deletion strains, locus YJL134W, strain LCB3, active compounds read low 0.999 | S. cerevisiae deletion strains, locus YJL168C, strain set2, active compounds read low 1.01 | S. cerevisiae deletion strains, locus YJL187C, strain SWE1 (second series), active compounds read low 1 | S. cerevisiae deletion strains, locus YJR043C, strain POL32, active compounds read low 1.04 | S. cerevisiae deletion strains, locus YJR075W, strain HOC1, active compounds read low 1 | S. cerevisiae deletion strains, locus YKL009W, strain mrt4, active compounds read low 1.05 | S. cerevisiae deletion strains, locus YKL068W, active compounds read low 1 | S. cerevisiae deletion strains, locus YKL085W, strain MDH1 (second series), active compounds read low 0.995 | S. cerevisiae deletion strains, locus YKL085W, strain MDH1, active compounds read low 0.995 | S. cerevisiae deletion strains, locus YKL190W, strain CNB1, active compounds read low 1 | S. cerevisiae deletion strains, locus YKR001C, strain vps1, active compounds read low 1.06 | S. cerevisiae deletion strains, locus YLR039C, strain RIC1, active compounds read low 1.03 | S. cerevisiae deletion strains, locus YLR058C, strain SHM2, active compounds read low 0.997 | S. cerevisiae deletion strains, locus YLR102C, strain apc9, active compounds read low 1.01 | S. cerevisiae deletion strains, locus YLR262C, strain YPT6, active compounds read low 1.01 | S. cerevisiae deletion strains, locus YLR268W, strain sec22, active compounds read low 1.06 | S. cerevisiae deletion strains, locus YLR330W, strain CHS5, active compounds read low 1.02 | S. cerevisiae deletion strains, locus YLR342W, strain FKS1 (second series), active compounds read low 1.05 | S. cerevisiae deletion strains, locus YLR371W, strain rom2, active compounds read low 1.02 | S. cerevisiae deletion strains, locus YLR418C, strain cdc73, active compounds read low 0.984 | S. cerevisiae deletion strains, locus YML016C, strain PPZ1, active compounds read low 1.01 | S. cerevisiae deletion strains, locus YML032C, strain rad52, active compounds read low 0.973 | S. cerevisiae deletion strains, locus YML124C, strain tub3, active compounds read low 0.999 | S. cerevisiae deletion strains, locus YMR078C, strain ctf18, active compounds read low 1.01 | S. cerevisiae deletion strains, locus YMR223W, strain ubp8, active compounds read low 0.994 | S. cerevisiae deletion strains, locus YMR307W, strain GAS1, active compounds read low 1.03 | S. cerevisiae deletion strains, locus YNL067W, strain RPL9B, active compounds read low 1.01 | S. cerevisiae deletion strains, locus YNL233W, strain BNI4, active compounds read low 1 | S. cerevisiae deletion strains, locus YNL250W, strain rad50, active compounds read low 1.02 | S. cerevisiae deletion strains, locus YNL271C, strain bni1, active compounds read low 1.01 | S. cerevisiae deletion strains, locus YNL298W, strain CLA4, active compounds read low 1.02 | S. cerevisiae deletion strains, locus YNL307C, strain MCK1, active compounds read low 1.03 | S. cerevisiae deletion strains, locus YNL322C, strain KRE1, active compounds read low 1 | S. cerevisiae deletion strains, locus YNR052C, strain pop2, active compounds read low 0.997 | S. cerevisiae deletion strains, locus YOL006C, strain TOP1, active compounds read low 1.1 | S. cerevisiae deletion strains, locus YOL012C, strain htz1 1.44 | S. cerevisiae deletion strains, locus YOL147C, strain pex11, active compounds read low 1 | S. cerevisiae deletion strains, locus YOR061W, strain CKA2, active compounds read low 1 | S. cerevisiae deletion strains, locus YOR069W, strain VPS5, active compounds read low 1.01 | S. cerevisiae deletion strains, locus YOR136W, strain idh2, active compounds read low 1.01 | S. cerevisiae deletion strains, locus YOR144C, strain elg1, active compounds read low 1.01 | S. cerevisiae deletion strains, locus YOR184W, strain ser1, active compounds read low 1.05 | S. cerevisiae deletion strains, locus YOR316C, strain cot1, active compounds read low 1.01 | S. cerevisiae deletion strains, locus YPL241C, strain CIN2, active compounds read low 0.998 | S. cerevisiae deletion strains, locus YPR119W, strain clb2, active compounds read low 1 | S. cerevisiae deletion strains, locus YPR141C, strain kar3, active compounds read low 1 | S. cerevisiae deletion strains, locus YPR163C, strain tif3, active compounds read low 1 | S. cerevisiae deletion strains, locus YPR167C, strain met16, active compounds read low 0.999 | S. cerevisiae deletion strains, strain wtn01, active compounds read low 1.07 | S. cerevisiae strains, strain wild type, active compounds read low 1.01

CC(C)=CCC/C(C)=C/CC/C(C)=C/CC/C(C)=C/CO
inactive: [1] 1.06 | [2] 1.05 | [3] 1.04 | [4] 0.944 | [5] 0.975 | [6] 0.932 | [7] 0.998 | [8] 1.08
